The campaign covered roughly 48,000 compounds. About 13,000 (27%) showed an effect of 50% or more. The list shows a part of the results.
Tested on: Wolbachia pipientis
Test: Anti-Wolbachia Cell-Based Screen
Type: functional
Design: scale not given: in the data most compounds retested in dose-response had high values
Settings: 5 µM

| Compound | Percent Effect [%] |
| --- | --- |
| Nc1nc(C2CCN(C(=O)c3cncs3)CC2)cs1 | -2.594 |
| COc1ccc(Cl)cc1NCC(=O)N(Cc1ccccn1)C1CC1 | -7.935 |
| COCCCNC(=O)N1CCC(CNC(=O)c2cnn(C)c2)CC1 | 114 |
| COCCn1ccnc1C1CCCN(C(=O)c2ccccc2C#N)C1 (stereo not drawn) | -8.592 |
| O=C1CCCN1CCCC(=O)N1CCCC(Cc2cccnc2)C1 (stereo not drawn) | 77.87 |
| O=C(CCc1nnc2ccccn2c1=O)NCc1cccnc1 | 121.1 |
| Cc1ccc(NC(=O)N(C)CC(O)COCCOC(C)C)c(Br)c1 (stereo not drawn) | -14.49 |
| Cc1ccccc1OC1CCN(C(=O)c2c[nH]c(=O)[nH]c2=O)CC1 | 25.29 |
| Cc1cnc(N2C[C@H]3CCCC(N(C)Cc4ccccn4)[C@H]3C2)nc1.O=C(O)C(F)(F)F (stereo partly drawn) | -11.38 |
| CS(=O)(=O)N1CCCC(Cc2cncc(Br)c2)CC1 (stereo not drawn) | 127 |
| O=C(c1ccc[nH]1)N1CCN(Cc2ccncc2)c2ncccc2C1 | 105 |
| CCOc1ccc(C(=O)N(C)C)cc1NC(=O)c1ccsc1 | 9.824 |
| NC(=O)CN1CCCC(C(=O)N2CCC(O)(Cc3ccccc3)CC2)C1 (stereo not drawn) | 12.2 |
| Cc1nc(CN2CCCC(N(C)Cc3nc(C)c(C)o3)C2)no1 (stereo not drawn) | -3.907 |
| N#Cc1cc(F)ccc1NCC1CCS(=O)(=O)CC1 | -20.22 |
| CCOc1ccc(C(F)(F)F)cc1NCc1nc(C)c(C)o1 | -3.649 |
| CCc1ncc2c(n1)CN(CC(O)COc1ccc(C#N)cc1)CC2 (stereo not drawn) | -19.89 |
| CC(=O)Nc1ccsc1C(=O)Nc1cnc2n1CCCC2 | 1.629 |
| CCCc1cc(=O)[nH]c(-c2cccc(CN3CCCCCC3)c2)n1 | 2.31 |
| CN(C)c1ccc2c(c1)CN(C(=O)c1ccco1)C2c1cnco1 (stereo not drawn) | 6.499 |
| COC(=O)[C@@H](NC(=O)Nc1ccc(C(C)=O)cc1)C(C)C | 115.5 |
| CN(C)c1nccc(-c2c[nH][nH]c2=O)n1 | 105.1 |

| Compound | Percent Effect [%] |
| --- | --- |
| CCN(CC)c1ccc(NS(=O)(=O)c2cnn(C(C)C)c2)cn1 | -6.938 |
| CC(C)N1Cc2cccc(NCC(=O)N(C)C3CCCCC3)c2C1 | -12.78 |
| Cc1n[nH]c(C)c1Sc1ccccc1NC(=O)N1CCCC(C(N)=O)C1 (stereo not drawn) | -0.33 |
| CC(=O)NC[C@]1(O)CCN(C(=O)c2ccc3c(c2)CCC3)C[C@H]1O | 101.7 |
| CCNC(=O)CCc1c(C)nc2cc(O)nn2c1C | 5.527 |
| CC(C)N1CCC(N2CCCC(C(=O)NCC3(C)COC3)C2)CC1 (stereo not drawn) | -5.464 |
| N#Cc1c(N)nc2c(c1C1CCOC1)CCc1cc(O)ccc1-2 (stereo not drawn) | 95.46 |
| CCN(Cc1nccn1C)C(=O)c1ccc(NCc2cnn(C)c2)nc1 | -21.14 |
| CC(C)c1cc(NCC(O)c2ccc(F)cc2)n2nccc2n1 (stereo not drawn) | -15.19 |
| CC1CCN(C)c2ccccc2N1C(=O)c1ccnc(-n2cncn2)c1 (stereo not drawn) | -2.842 |
| CCOCC(O)CN1CCN(C(=O)CC(C)C)CC1 (stereo not drawn) | -1.349 |
| CNC(=O)COc1nc(C(C)(C)C)no1 | -5.111 |
| O=C1CCOC[C@]2(CN(Cc3ccccc3)C[C@H]2c2cccc(F)c2)N1 | 100.5 |
| CN1CCN(c2ccc(NC(=O)c3ccoc3)c(C(F)(F)F)c2)CC1 | 7.046 |
| Cc1nn(-c2ccccc2)c(C)c1CC(=O)NC1CC(=O)N(C)C1 (stereo not drawn) | 10.3 |
| O=C(NC1CCS(=O)(=O)c2ccccc21)c1sccc1C1CC1 (stereo not drawn) | -7.789 |
| CNS(=O)(=O)CCCN1CCCCCC1c1ccc(C)o1 (stereo not drawn) | -40.39 |
| Cn1cc(CN2CCO[C@H]3CN(Cc4ccsc4)C[C@H]32)cn1 | -4.934 |
| CC(C)[C@H]1COC(=O)N1CC(=O)N1CCN(C(=O)c2ccco2)CC1 | 1.132 |
| O=C(NC[C@]1(O)CCN(Cc2ccccc2F)C[C@H]1O)c1c[nH]cn1 | 105 |
| O=C(CC1CC1)NCc1cn2c(n1)CN(C(=O)C1CCOCC1)CC2 | 7.38 |
| CCOC(=O)CN1CCC2(CCCN(CCOc3ccccc3)C2)C1 (stereo not drawn) | 101.8 |

| Compound | Percent Effect [%] |
| --- | --- |
| Cc1nc(C)n(CC2CCCN(CCc3ccccn3)C2)n1 (stereo not drawn) | -0.6255 |
| Cc1n[nH]c(C2CN(CCc3cccs3)CCO2)n1 (stereo not drawn) | 117.1 |
| CC(=O)N1CCC2(CC1)CN(C(=O)c1cccc3[nH]ccc13)C2 | 7.707 |
| CCc1nsc(N2CCOC3(CCCC3)C2)n1 | 2.616 |
| Cc1cc(CN2CCN(CC(O)C(C)(C)C)CC2)no1 (stereo not drawn) | -2.656 |
| CCN(CC)Cc1ccccc1NCc1c(C)noc1C | -28.25 |
| COc1ccccc1NC(=O)NCC(O)(c1ccccc1)C1CC1 (stereo not drawn) | 10.27 |
| COc1ccc(F)c(-c2cc(C)nc(N)n2)c1 | -7.785 |
| COC(=O)c1cccc(C2CNCCN2C(C)=O)c1 (stereo not drawn) | 103.9 |
| Cc1oncc1C(=O)N1CC[C@H]2[C@@H]1CCC(=O)N2CC1CC1 | 108 |
| CCC1c2ccsc2CCN1C(=O)NCc1cc[nH]n1 (stereo not drawn) | 5.553 |
| CCCN1CC2(CCN(C)CC2)CC1C(=O)NCCn1cc(C)cn1 (stereo not drawn) | 2.434 |
| Cc1ncnc2c1CCN(c1cc(C(F)(F)F)ncn1)CC2 | -23.9 |
| O=C(C1CC1)N1CCC[C@]2(C[C@@H](OCc3ccncc3)CO2)C1.O=C(O)C(F)(F)F | 6.09 |
| CCN1CC[C@]2(CN(Cc3nccs3)C[C@H]2c2ccccc2)C1=O.O=C(O)C(F)(F)F | -7.222 |
| CC(C)N1CCc2ncn(C(C)C)c2C1C(=O)N1CCN(C)CC1 (stereo not drawn) | -12.1 |
| CSC(C)CC(=O)N1CCC(n2ccnn2)CC1 (stereo not drawn) | 6.562 |
| CC(C)CN1C[C@H]2CCN(C(=O)C3CCCO3)CC[C@H]2S1(=O)=O (stereo partly drawn) | -18.66 |
| CC(C)c1noc(CCCC(=O)N2CCC(Cc3cccnc3)CC2)n1 | -13.45 |
| CC(C)(NS(C)(=O)=O)C(=O)NCc1cccc(Br)c1 | -10.37 |
| N#CCCNC(=O)CN1CC(n2cccn2)C1 | 139.2 |
| O=C1NCCCCC1NC(=O)C1(c2cccc(C(F)(F)F)c2)CC1 (stereo not drawn) | -27.01 |

| Compound | Percent Effect [%] |
| --- | --- |
| COCCCNC(=O)Nc1cccc2ncccc12 | 3.143 |
| C[C@@H]1CN(S(=O)(=O)N2CCCCCC2)C[C@@]1(O)C1CCC1 | 19.36 |
| O=c1cc(CN2C[C@H]3CC[C@@H]2CN(Cc2ccccc2)C3)[nH]c(=O)[nH]1 | 2.734 |
| N[C@@H](Cc1ccccc1)c1nnc(S(=O)(=O)Cc2ccccc2)o1 | 107.1 |
| Cc1ccc(NC2CCN(C(=O)Cc3cccc(F)c3)CC2)nn1 | 5.367 |
| NC(=O)CN1CCCN(C(=O)c2ccn(-c3ccc(F)cc3)n2)CC1 | 9.69 |
| CC(=O)N1CCCN(Cc2csc(C)n2)c2ccccc21 | 0.8232 |
| CCc1[nH]c2c(CNc3nc(C)cc(NC)n3)cc(C)cc2c1C | -10.73 |
| CCN(CC)c1ccc(-c2nc(-c3cccc(OC)c3OC)no2)cn1 | -1.328 |
| COc1ccc(C2CC(=O)Oc3cc(C)[nH]c(=O)c32)cc1 (stereo not drawn) | 5.191 |
| Cc1c(C(=O)NC(CN2CCCC2=O)c2ccccc2)cnn1C (stereo not drawn) | -6.718 |
| COC1COC2(CCN(CC3CC3)CC2)C1.O=C(O)C(F)(F)F (stereo not drawn) | 95.93 |
| OCc1ccc(-c2c(-c3ccccc3)ncn2CCN2CCOCC2)o1 | 6.374 |
| Cc1cc(F)ccc1S(=O)(=O)N1CCN(C)Cc2ccccc21 | -7.823 |
| Cc1ccc(CN2CCC3(CC2)COCCN3S(C)(=O)=O)o1.O=C(O)C(F)(F)F | 105 |
| CC(=O)NCCc1ncnn1-c1ccc(F)c(Cl)c1 | -4.574 |
| CN(C)C(=O)Cn1c2c(ccc1=O)CCN(Cc1cnn(C)c1)CC2.O=C(O)C(F)(F)F | 120.2 |
| CN(C)CC(=O)N1C[C@H]2CCC[C@@]2(COc2ccccn2)C1.O=C(O)C(F)(F)F | -2.413 |
| FC(F)(F)c1ccc(-c2cc(NC3CCNCC3)nc3[nH]ccc23)nc1 | -3.524 |
| Cc1ccc2c(c1)C1(CCN(S(C)(=O)=O)CC1)CN2C(=O)N(C)C | 0.4399 |
| Cc1nccn1CCCn1cncc1-c1ccc2c(c1)CCC(C)N2C.Cl (stereo not drawn) | 102.7 |
| O=C(NCCOCCO)[C@@]12CNC[C@@H]1CN(C1CCCC1)C2 | -7.865 |

| Compound | Percent Effect [%] |
| --- | --- |
| O=C(CS(=O)(=O)Cc1ccc(F)cc1)NCc1ccccc1F | -12.49 |
| Cc1sc2nc(SC(C)c3nc(C(C)C)no3)nc(N)c2c1C (stereo not drawn) | 10.39 |
| NCCc1nc(N(Cc2nccs2)C2CC2)c2ccccc2n1 | 3.563 |
| CN1CCN(Cc2cccnc2)C2(CCN(C3CCOCC3)C2)C1=O.O=C(O)C(F)(F)F.O=C(O)C(F)(F)F.O=C(O)C(F)(F)F (stereo not drawn) | 4.033 |
| Cc1n[nH]c(C)c1-c1c(C#N)c(N)nc2c1CCc1[nH]ccc1-2 | 9.181 |
| O=C(N1CCC(O)(C(F)(F)F)C1)C1(c2ccc(Cl)cc2)CC1 (stereo not drawn) | 16.08 |
| CCn1c(C)nnc1SCCNC(=O)Cn1cnc2ccccc2c1=O | 1.964 |
| CNS(=O)(=O)c1csc(C(=O)N(C)Cc2ccccc2C)c1 | -9.289 |
| CC(C)(C)c1cc(C(=O)NCCn2nc3ccccn3c2=O)[nH]n1 | 15.5 |
| COc1ccccc1C1CCN(c2ccc3cc[nH]c3n2)CC1 | 26.71 |
| CN(CCC1CCOCC1)[C@@H]1c2ccccc2C2(CCNCC2)[C@H]1O | -1.046 |
| Cn1nc(C2CC2)c2c1NC(=O)CC2c1ccc(CN2CCCCC2)s1 (stereo not drawn) | -3.758 |
| Cc1ccccc1Cc1nc(CSc2nnc(N)n2C)no1 | 3.092 |
| Cc1nc(O)c2nnn(C[C@H]3CCCN3C(=O)c3ccc(F)cc3)c2n1 | 99.59 |
| CN(C)C(CNC(=O)CCNC(=O)OCC(F)(F)F)c1ccsc1 (stereo not drawn) | -11.09 |
| COCC(=O)N1CCC(=O)N(C2CCCC2)Cc2ccccc21 | 125.1 |
| COc1ccc(C(C)N2CCN(Cc3nccn3C)CC2)cc1Cl (stereo not drawn) | -0.7599 |
| COC1COC2(CCN(Cc3ccco3)CC2)C1 (stereo not drawn) | -9.93 |
| Cc1noc([C@@]23CCO[C@@H]2CCN(C(=O)c2ccsc2)C3)n1 | 10.18 |
| CCOCC(=O)NCC1CCN(Cc2ccsc2)CC1 | 164 |
